Screening data (PubChem)
Tau fluor counter: Counterscreen qHTS for Inhibitors of Tau Fibril Formation, Fluorescence Polarization. AID 1463, 2008. Potency, µM (top dose mostly 57.7 µM), for inactives: at the highest dose activity change, negative = decrease. 0.93% of 280,000 active. tau K18 P301L Alexa594 fluorescence, heparin fibrillization; active = well fitted curve in the direction sought with a large enough effect; inconclusive = small, poorly fitted or top-dose-only effect, or another doubt; inactive = no such curve, though single readings can be large; an effect the other way counts as inactive or inconclusive; note: nearly all actives have a fitted effect of over 55% in size
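Human tau K18 P301L (15 uM unlabeled, 0.24 uM Alexa 594-labeled) in 100 mM sodium acetate pH 7 with 20 uM heparin, 6 hr at 37 C. ThT 30 uM added, 1 hr ambient; Alexa 594 FP and total fluorescence read at 555/632 nm.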
KDM4E inh: qHTS Assay for Inhibitors of Human Jumonji Domain Containing 2E (JMJD2E). Lysine-specific demethylase 4E (Homo sapiens), B2RXH2. Potency, µM (series often up to 57.1 µM), for the others: at the top dose activity change, negative = inhibition, usual class: inhibitors. JMJD2E catalytic domain, FDH-coupled NADH fluorescence (FDH is formaldehyde dehydrogenase). 1.6% of 230,000 active. AID 2147, 2009;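 note: 0% = wells with enzyme and -100% = buffer wells without enzyme; nearly all actives have a fitted effect of over 50% in size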
Target sequence (B2RXH2 1-337 limits assumed): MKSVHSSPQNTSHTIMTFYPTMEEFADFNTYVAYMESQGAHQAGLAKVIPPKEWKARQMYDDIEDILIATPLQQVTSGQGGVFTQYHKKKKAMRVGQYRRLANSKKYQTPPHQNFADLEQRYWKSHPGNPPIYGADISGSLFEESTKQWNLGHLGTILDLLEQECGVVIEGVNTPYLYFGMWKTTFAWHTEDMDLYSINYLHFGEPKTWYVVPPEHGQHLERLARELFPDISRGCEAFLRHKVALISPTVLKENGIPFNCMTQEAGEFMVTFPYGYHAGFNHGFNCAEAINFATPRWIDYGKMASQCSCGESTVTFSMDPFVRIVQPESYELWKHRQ
Tau fibril ThT: qHTS for Inhibitors of Tau Fibril Formation, Thioflavin T Binding | Potency, µM (doses to about 57.4 µM), for inactives: at the top dose activity, negative = inhibition, most hits filed as inhibitors | recombinant tau K18 P301L (four-repeat tau fragment), heparin-induced fibrillization, ThT fluorescence | Microtubule-associated protein tau (Homo sapiens), P10636 | 2.1% of 270,000 active | AID 1460, 2008; active = well fitted curve in the direction sought with a large enough effect; inconclusive = small, poorly fitted or top-dose-only effect, or another doubt; inactive = no such curve, though single readings can be large; an effect the other way counts as inactive or inconclusive; note: nearly all actives have a fitted effect of over 55% in size
Target sequence (P10636 561-689 P618L limits assumed): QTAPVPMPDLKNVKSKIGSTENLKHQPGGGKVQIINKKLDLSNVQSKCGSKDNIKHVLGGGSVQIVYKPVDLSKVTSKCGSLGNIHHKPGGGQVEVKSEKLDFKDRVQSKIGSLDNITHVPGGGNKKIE
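K18 P301L tau (15 uM + 0.24 uM Alexa 594-tagged), heparin 20 uM, NaOAc pH 7, 6 h 37 C; ThT 30 uM, 1 h RT, ex 450/em 510 nm.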
HPGD inh: qHTS Assay for Inhibitors of HPGD (15-Hydroxyprostaglandin Dehydrogenase). 15-hydroxyprostaglandin dehydrogenase [NAD(+)] (Homo sapiens), P15428. purified HPGD, NADH fluorescence kinetic, PGE2 substrate. Potency, µM, for the others: top-dose activity change, negative = inhibition, actives largely listed as inhibitors. 4.3% of 150,000 active. AID 894, 2007
Target sequence (P15428 whole entry, looked up): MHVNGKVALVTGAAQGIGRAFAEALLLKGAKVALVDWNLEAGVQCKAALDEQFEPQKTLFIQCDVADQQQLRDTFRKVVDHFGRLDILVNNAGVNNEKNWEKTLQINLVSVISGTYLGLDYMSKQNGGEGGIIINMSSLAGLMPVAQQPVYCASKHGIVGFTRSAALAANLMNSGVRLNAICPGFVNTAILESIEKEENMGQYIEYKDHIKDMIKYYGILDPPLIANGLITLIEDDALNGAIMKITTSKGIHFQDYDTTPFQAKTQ
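20 nM HPGD preincubated 15 min at room temperature with compound in 50 mM Tris-HCl pH 8, 0.01% Tween 20. Started with 1 mM NAD+ and 30 uM prostaglandin E2; NADH fluorescence (360/450 nm) read 5 times over 30-s intervals, last minus first.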
ALDH1A1 inh: qHTS Assay for Inhibitors of Aldehyde Dehydrogenase 1 (ALDH1A1); Purified ALDH1A1, NADH fluorescence, propionaldehyde substrate; Potency, µM (titrated, usually from 75.3 µM), for the others: at the highest dose activity, negative = inhibition, actives largely listed as inhibitors; 7.3% of 220,000 active;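 note: plate controls were no enzyme wells and a reference inhibitor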
Tau FP inhib: qHTS for Inhibitors of Tau Fibril Formation, Fluorescence Polarization; K18 P301L tau heparin fibrillization, Alexa594 FP, 6 h; Microtubule-associated protein tau (Homo sapiens), P10636; Potency, µM (series often up to 57.7 µM), inactives show at the top dose activity, negative = inhibition, most hits filed as inhibitors; 0.39% of 280,000 active; active = well fitted curve in the direction sought with a large enough effect; inconclusive = small, poorly fitted or top-dose-only effect, or another doubt; inactive = no such curve, though single readings can be large; an effect the other way counts as inactive or inconclusive; note: nearly all actives have a fitted effect of over 55% in size
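Steps: dispense K18 P301L tau (15 uM plus 0.24 uM Alexa 594 tracer, final) in pH 7 sodium acetate; add compound; add heparin (20 uM final); incubate 6 hr, 37 C; add ThT (30 uM final); after 1 hr ambient, read FP.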
* marks the source's active call; other numbers are inactive results; ? = inconclusive; · = no result shown; [ ] = another dose, or the depositor's remark. Sampled rows, rich in hits. Any-hit rate of the full collection: about 9.9%. Unless noted, calls come from the whole dose curve; as a rule, active = well fitted inhibition curve with a large enough effect (not every such curve was filed as active); inconclusive = small, poorly fitted or top-dose-only effect, or another doubt; inactive = no such curve, though single readings can be large or run the other way. Unless noted, % is set by controls: 0 for no effect and ±100 for the full control effect; potency is the fitted concentration of half-maximal effect.

SMILES | Tau fluor counter | KDM4E inh | Tau fibril ThT | HPGD inh | ALDH1A1 inh | Tau FP inhib
COC(=O)C(NC(=O)COc1ccccc1)(Nc1nc2c(s1)CCCC2)C(F)(F)F (stereo unspecified) | 4.0% | -4.4% | 5.5% | 35.5µM* | -2.6% | 0.2%
COc1ccccc1-c1nc(-c2ccc(C)nc2OC)no1 | -14.6% | ? | -13.3% | -17.5% | ? | ?
N#CC(C#N)=NNc1ccc(S(=O)(=O)N2CCCCC2)cc1 | ? | -2.7% | 15.8µM* | 31.6µM* | ? | 7.6%
N#CC(C#N)=Cc1cc2ccccc2nc1N1CCOCC1 | -7.8% | 2.4% | ? | 0.4% | 11.2µM* | -13.2%
Clc1ccc(-c2csc(-c3ccno3)n2)cc1 | -2.0% | -26.5% | 4.6% | · | · | 3.7%
CCCCNC(=O)c1ccc2c(c1)NC(=O)C(CS(=O)(=O)Cc1cccc(C)c1)N2 (stereo unspecified) | ? | · | 17.8µM* | · | · | ?
NS(=O)(=O)c1ccc(CNC(=S)NC2CC2)cc1 | -3.4% | 3.6% | -4.4% | · | 3.16µM* | -6.2%
CCOC(=O)OCC1OC(C#Cc2ccccc2)C=CC1OC(=O)OCC (stereo unspecified) | -11.0%[11.6 µM] | · | ? | · | 3.55µM* | -22.7%[11.6 µM]
CCCCN1C2=C(C(=O)CC(C)(C)C2)C(c2ccccc2)C2=C1c1ccccc1C2=O (stereo unspecified) | -24.1% | ? | 14.1µM* | -10.1% | ? | ?
CCc1c2c(nc3ccc(OC)cc13)OC(C)C2 (stereo unspecified) | -7.9% | ? | -8.0% | -14.2% | 0.5% | -4.1%
Fc1cc(NC(=S)NCc2ccc(CNC(=S)Nc3ccc(Cl)c(F)c3)cc2)ccc1Cl | -23.7% | 0.4% | 17.0% | · | · | 3.98µM*
COc1cccc(CNC(=O)CCc2c(C)c3ccc(O)c(C)c3oc2=O)c1 | -8.7% | · | 4.2% | · | · | -9.6%
COc1ccccc1OCCCOc1c(Cl)cc(C)cc1Cl | -2.6% | 6.9% | ? | 14.1µM* | -1.9% | -2.4%
COc1ccc(-c2nc3c(c4c2C[C@H](c2ccccc2)OC4)CN(S(=O)(=O)c2ccc(NC(C)=O)cc2)CC3)c(C)c1 | -6.1%[11.6 µM] | 4.6%[11.4 µM] | 2.1%[11.5 µM] | -0.3% | 0.447µM* | -5.7%[11.6 µM]
COCCNC(=O)/C(C#N)=c1\s/c(=C\c2ccccc2OC(F)F)c(=O)n1Cc1ccccc1 | 0.1% | 8.5% | 4.7% | · | -4.4% | -5.7%
COC(=O)C1=C(C)N(C)C(=O)/C1=C\c1ccco1 | -10.7% | 0.1% | ? | -9.3% | 0.1% | -9.2%
COc1cccc(C2C=C(Nc3ccccc3)C(=O)N2c2ccccc2)c1 (stereo unspecified) | 1.5% | ? | 2.6% | ? | ? | 5.4%
COc1ccc(Cc2noc(CN3CCCC(OCc4ccccn4)C3)n2)cc1OC (stereo unspecified) | -0.4% | -10.6% | -2.8% | · | 1.8% | -6.5%
CC1CN(C(=S)NC(=O)C2CCCCC2)CC(C)O1 (stereo unspecified) | -0.3% | 3.8% | 1.3% | -11.3% | -0.5% | 2.1%
N#C/C(=C\c1ccccc1[N+](=O)[O-])C(=O)NC1CCCCC1 | -19.2% | -14.1% | ? | · | 7.08µM* | 4.9%
CCOC(=O)c1cnc2c(C)cccc2c1Nc1ccc(N2CCOCC2)cc1 | ? | 1.1% | 22.4µM* | -1.5% | 4.6% | ?
C[C@@H]1O[C@@H](OC[C@H]2O[C@@H](Oc3c(-c4ccc(O)c(O)c4)oc4cc(O)cc(O)c4c3=O)[C@H](O)[C@@H](O)[C@@H]2O)[C@H](O)[C@H](O)[C@H]1O | -22.9% | 14.1µM* | ? | · | · | -8.2%
Cc1cc(C(=O)CCl)c(C)n1CCc1ccc(Cl)cc1 | -16.9% | 1.1% | ? | · | 0.178µM* | 4.2%
O=C(COc1ccccc1)N(Cc1ccco1)C1CCS(=O)(=O)C1 (stereo unspecified) | -4.2% | -0.2% | -18.7% | -11.0% | 22.4µM* | -2.2%
O=[N+]([O-])c1cc(-c2ccc(C(=S)N3CCOCC3)o2)ccc1Cl | ? | 3.4% | 14.1µM* | · | 3.98µM* | ?
SMILES | Tau fluor counter | KDM4E inh | Tau fibril ThT | HPGD inh | ALDH1A1 inh | Tau FP inhib
Cn1cnnc1Sc1ccc(C(=O)OCC(=O)Nc2cc(Cl)cc(Cl)c2)cc1[N+](=O)[O-] | 12.6µM*[quencher] | -0.6% | ? | -9.8% | -0.1% | -3.7%
Cc1cc(NC(=O)CSc2n[nH]c(-c3cccs3)n2)no1 | -3.2% | 12.1% | -1.0% | 14.1µM* | 5.3% | -3.6%
CC(C(=O)O)c1ccc(C(=O)c2cccs2)cc1 (stereo unspecified) | -4.9% | ? | -6.7% | ? | ? | -4.7%
CC(=O)N(Cc1ccc(F)cc1)C1=C(NCCc2ccccc2)C(=O)c2ccccc2C1=O | ? | ? | 28.2µM* | -5.0% | ? | ?
COc1ccc(S(=O)(=O)N(Cc2nc(-c3cccc(C)c3)no2)C2CCCCC2)cc1 | -24.5% | · | -0.5% | · | · | -9.9%
Cc1nc(-c2ccc3c(c2)OCCCO3)cs1 | -8.3% | -4.6% | -15.4% | · | 25.1µM* | 1.6%
COc1ccc2c(Cl)c(C(=O)NCC3CCCO3)sc2c1Cl (stereo unspecified) | -10.2% | -22.1% | -11.6% | -17.0% | 2.2% | ?
CCN(CC)S(=O)(=O)c1ccc(NC(=O)COC(=O)CNS(=O)(=O)/C=C/c2ccccc2)cc1 | -3.9% | 1.5% | 2.5% | -15.3% | 1µM* | -3.2%
COc1ccc(/C=N/NC(=O)CNc2ccc(Br)cc2)c(C(=O)O)c1OC | -15.1% | -3.2% | ? | · | -7.8% | 1.4%
Cc1cc(Cl)ccc1OCC(=O)OCC(=O)Nc1ccc(F)c([N+](=O)[O-])c1 | 11.2µM*[quencher] | 3.8% | ? | -8.0% | -9.0% | ?
C#CCNc1nc(CC)nc2c1nnn2Cc1ccccc1F | 0.8% | -7.3% | -2.2% | · | 7.94µM* | 6.2%
CCc1sc(Nc2cccc(Cl)c2C)nc1-c1cc2cccc(OC)c2oc1=O | -27.4% | · | ? | · | · | 1.6%
COc1ccc(OCCNC(=S)Nc2cccc3ccccc23)cc1 | ? | -12.7% | -21.4% | -12.3% | 3.6% | -16.1%
Cc1ccsc1C(=O)OCC(=O)NCc1ccc2c(c1)OCO2 | 7.7% | -2.6% | ? | 12.6µM* | -2.7% | 6.7%
CCCC(=O)Nc1ccc(S(=O)(=O)N2CCCC2)cc1 | -5.9% | 4.2% | -2.1% | -4.2% | 8.2% | 2.5%
N#CC1=C(N)N2C(=C(C#N)C13CCCCC3)SC1CCCCC12O (stereo unspecified) | ? | 3.7% | -7.3% | -12.7% | 0.708µM* | -2.6%
COc1ccc(C(=O)CSc2nnnn2Cc2ccccc2)cc1 | -23.7% | 0.0% | -15.8% | -18.9% | 12.6µM* | -4.2%
CC(=O)OC[C@@H]1O[C@H](CCO/N=C(\C)CCN2CCCc3nc(C)c(C)cc32)C=C[C@@H]1OC(C)=O | -2.6%[11.6 µM] | · | -9.0%[11.5 µM] | · | -19.9%[13.5 µM] | 7.5%[11.6 µM]
